Eight molecules from PubChem BioAssay (EPA / NIEHS) can be followed below.

A short description of experiment [1]: ATG_AP_1_CIS: Attagene CIS-FACTORIAL HepG2 Assay for human Activator Protein 1 (AP-1) (AID 2282931; active = hit-call score of the fitted dose curve at least 0.9, where 1 is the maximum; inactive = score below 0.9). To be noted: HepG2 Attagene cis-factorial AP-1 reporter mRNA; actives raise or lower the signal. An outline of the steps:
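Transient MRTU transfection of HepG2 → 24 h chemical treatment → RNA isolation, RT-PCR, 6-FAM labelling, HpaI digest → capillary electrophoresis. Fit: bidirectional, DMSO negative control.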

Experiment [2] is described as follows: ATG_ISRE_CIS: Attagene CIS-FACTORIAL HepG2 Assay for human Interferon Regulatory Factor 1 (IRF1) binding to an Interferon-Stimulated Response Element (ISRE) (AID 2282948; active = hit-call score of the fitted dose curve at least 0.9, where 1 is the maximum; inactive = score below 0.9). To be noted: HepG2 ISRE cis-reporter (Attagene), mRNA transcription readout; actives raise or lower the signal. In outline: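 Transfected HepG2 (multiple reporter transcription units, cis elements) dosed 24 h. RNA → oligo(dT) RT → PCR → 6-FAM primer extension → HpaI → CE. DMSO = negative control/baseline.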

Experiment [3] in a line: ATG_M_32_CIS: Attagene CIS-FACTORIAL HepG2 Assay for M32 Transcription Factor (Internal Marker) (AID 2282949; active = hit-call score of the fitted dose curve at least 0.9, where 1 is the maximum; inactive = score below 0.9;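 also: background control marker of the multiplexed CIS panel rather than a real target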). To be noted: HepG2 Attagene cis-factorial M32 reporter, mRNA; actives raise or lower the signal. An outline of the steps: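 Following 24 h chemical exposure of HepG2 cells transiently expressing cis-promoter reporter constructs, reporter transcript levels were determined by RT-PCR with fluorescent labelling and capillary electrophoresis, then fitted bidirectionally against DMSO.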

The target in experiment [4] is Hypoxia-inducible factor 1-alpha (Homo sapiens) (UniProt Q16665). The experiment in a line: ATG_HIF1a_CIS: Attagene CIS-FACTORIAL HepG2 Assay for human Hypoxia Inducible Factor 1 (HIF1A) (AID 2282951; active = hit-call score of the fitted dose curve at least 0.9, where 1 is the maximum; inactive = score below 0.9). Particulars: HepG2 Attagene cis-factorial HIF1a reporter transcription; actives raise or lower the signal. An outline of the steps:
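Transient MRTU transfection of human HepG2 liver cells, 24 h compound treatment, then total RNA isolation, oligo(dT) reverse transcription, PCR amplification, fluorescent labelling and capillary electrophoresis of reporter fragments. Gain or loss relative to DMSO.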

Experiment [5] in a line: ATG_PBREM_CIS: Attagene CIS-FACTORIAL HepG2 Assay for human Phenobarbital-responsive Enhancer Module (PBREM) (AID 2282955; active = hit-call score of the fitted dose curve at least 0.9, where 1 is the maximum; inactive = score below 0.9). To be noted: HepG2 PBREM cis-reporter, Attagene multiplexed transcription; actives raise or lower the signal. In outline: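 Endogenous transcription factors in human liver HepG2 cells drive a PBREM cis-element reporter, whose transcript level after 24 h treatment is quantified by RT-PCR with capillary electrophoresis; activity fitted in both directions against DMSO.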

Experiment [6] has as its target Oxysterols receptor LXR-beta (Homo sapiens) (UniProt P55055). The experiment in a line: ATG_LXRb_TRANS: Attagene TRANS-FACTORIAL HepG2 Assay for human Liver X Receptor beta (LXRb) (AID 2282981). To be noted: HepG2 Attagene TRANS GAL4-LXRb reporter, mRNA. In outline: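 Cells: HepG2, transiently transfected with GAL4-UAS reporter units plus LXRb-Gal4 fusion. Treatment: 24 h. Detection: reporter mRNA by RT-PCR, 6-FAM labelling, HpaI digestion, capillary electrophoresis.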

Experiment [7] in a line: ATG_M_06_TRANS: Attagene TRANS-FACTORIAL HepG2 Assay for M06 Transcription Factor (Internal Marker) (AID 2282983). To be noted: HepG2 Attagene TRANS M06 internal marker reporter. An outline of the steps:
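HepG2 cells transiently transfected with multiplexed GAL4-UAS reporter transcription units; after 24 h compound exposure, reporter mRNA measured by RT-PCR, FAM-labelled primer extension, HpaI digestion and capillary electrophoresis. Gain-of-signal fitted versus DMSO baseline; background control readout.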

The nature of experiment [8]: ATG_NF_kB_CIS: Attagene CIS-FACTORIAL HepG2 Assay for human Nuclear Factor Kappa B (NF-kB) (AID 2282991; active = hit-call score of the fitted dose curve at least 0.9, where 1 is the maximum; inactive = score below 0.9). Particulars: HepG2 Attagene cis-factorial NF-kB reporter mRNA; actives raise or lower the signal. An outline of the steps:
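Transient MRTU transfection of human HepG2 liver cells → 24 h chemical exposure → total RNA, oligo(dT) RT → PCR, 6-FAM primer extension, HpaI digest 2 h 37 C → CE fragment analysis. Bidirectional fitting, DMSO negative control.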

Experiment [9] concerns the target human Peroxisome Proliferator-activated Receptor delta (PPARd), PPARD (gene 5467) (UniProt Q03181). The experiment in a line: ATG_PPARd_TRANS: Attagene TRANS-FACTORIAL HepG2 Assay for human Peroxisome Proliferator-activated Receptor delta (PPARd) (AID 2283002). In outline: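 Cell-based TRANS reporter: HepG2, transient MRTU transfection, 24 h exposure. Readout = reporter mRNA (RT-PCR/CE, 6-FAM). Gain-of-signal fit vs DMSO control.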

The target of experiment [10] is Retinoic acid receptor RXR-alpha (Homo sapiens) (UniProt P19793). The experiment in a line: ATG_RXRa_TRANS: Attagene TRANS-FACTORIAL HepG2 Assay for human Retinoid X Receptor alpha (RXRa) (AID 2283012). An outline of the steps:
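Cells (HepG2) carried transiently transfected GAL4-responsive reporter units. Following a 24 h chemical incubation, reporter mRNA induction was read via RT-PCR fragment analysis; DMSO served as negative control and baseline.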

The target in experiment [11] is human Retinoid X Receptor beta (RXRb), RXRB (gene 6257) (UniProt P28702). The experiment is described as follows: ATG_RXRb_TRANS: Attagene TRANS-FACTORIAL HepG2 Assay for human Retinoid X Receptor beta (RXRb) (AID 2283013). An outline of the steps:
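Multiplexed TRANS reporter assay in HepG2; 24 h dosing; reporter mRNA by RT-PCR/CE fluorescence; gain-of-signal relative to DMSO.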

The nature of experiment [12]: TOX21_p53_BLA_p2_viability: Viability Assessment in the Tox21 HCT-116 p53 Agonism Beta-lactamase Assay, Phase 2 (AID 2283591).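 Also: compound exposure lasted 16 h at 37 °C; actives lower the ATP signal meaning cytotoxicity.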 In outline: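 Cytotoxicity readout: CellTiter-Glo ATP luminescence, 30 min at room temperature, after the beta-lactamase read. Cells were HCT116 exposed 16 h at 37C to compounds pin-transferred at 217-fold dilution from DMSO stocks.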
Experiment [13] has as its target Cellular tumor antigen p53 (Homo sapiens) (UniProt P04637). The experiment is described as follows: TOX21_p53_BLA_p3_ratio: Tox21 HCT-116 p53 Agonism Beta-lactamase Assay, Ratio, Phase 3 (AID 2283596). An outline of the steps: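 HCT116 p53-bla cells (4000/well) given compound in DMSO (217-fold dilution) after 5 h, incubated 16 h at 37C. CCF4-AM substrate 2 h at room temperature; 460/530 nm emission ratio, gain fitted against DMSO.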

Experiment [14] has the same target. The experiment in a line: TOX21_p53_BLA_p5_ratio: Tox21 HCT-116 p53 Agonism Beta-lactamase Assay, Ratio, Phase 5 (AID 2283599). An outline of the steps: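 Beta-lactamase reporter ratio (blue 460 nm over green 530 nm, 405 nm excitation) after 2 h CCF4-AM loading, in HCT-116 cells exposed 16 h at 37 C to compounds pinned at 217-fold dilution. Increases relative to DMSO baseline scored.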

The target is the same in experiment [15]. The experiment is described as follows: TOX21_p53_BLA_p4_ratio: Tox21 HCT-116 p53 Agonism Beta-lactamase Assay, Ratio, Phase 4 (AID 2283601). An outline of the steps:
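Signal is the blue/green (460nm/530nm) ratio of cleaved versus uncleaved CCF4-AM substrate, read after 2 h substrate loading. Cells were HCT116 carrying the p53-responsive beta-lactamase reporter, dosed 16 h at 37C, 5% CO2; CellTiter-Glo measured in parallel.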

A short description of experiment [16]: ATG_M_61_CIS: Attagene CIS-FACTORIAL HepG2 Assay for M61 Transcription Factor (Internal Marker) (AID 2282937; active = hit-call score of the fitted dose curve at least 0.9, where 1 is the maximum; inactive = score below 0.9). To be noted: HepG2 Attagene CIS-FACTORIAL M61 internal marker reporter; actives raise or lower the signal. In outline:
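Human liver HepG2, transient MRTU transfection (cis promoter elements), 24 h compound. Total RNA → oligo(dT) RT → PCR → FAM label → HpaI → CE. Internal background marker; bidirectional fitting, DMSO = baseline.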

Experiment [17] can be described thus: ATG_GRE_CIS: Attagene CIS-FACTORIAL HepG2 Assay for human Glucocorticoid Response Elements (GRE) (AID 2282947; active = hit-call score of the fitted dose curve at least 0.9, where 1 is the maximum; inactive = score below 0.9). To be noted: HepG2 GRE cis-reporter, Attagene multiplex mRNA; actives raise or lower the signal. In outline: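 Assay uses human hepatoma HepG2 cells transfected with cis-promoter reporter units, exposed 24 h. mRNA from reporters detected by RT-PCR plus capillary electrophoresis; DMSO serves as negative control and baseline.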

Experiment [18] has as its target Signal transducer and activator of transcription 3 (Homo sapiens) (UniProt P40763). The experiment is described as follows: ATG_STAT3_CIS: Attagene CIS-FACTORIAL HepG2 Assay for human Signal Transducer and Activator of Transcription 3 (STAT3) (AID 2282963; active = hit-call score of the fitted dose curve at least 0.9, where 1 is the maximum; inactive = score below 0.9). Particulars: HepG2, Attagene cis-factorial STAT3 reporter transcription; actives raise or lower the signal. In outline: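 After a 24 h compound incubation, total RNA from MRTU-transfected HepG2 cells was converted to cDNA and reporter sequences PCR-amplified, labelled and profiled by capillary electrophoresis. Gain and loss of signal were referenced to DMSO.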

Experiment [19] can be described thus: ATG_TA_CIS: Attagene CIS-FACTORIAL HepG2 Assay for human TA Basal Promoter (AID 2282964; active = hit-call score of the fitted dose curve at least 0.9, where 1 is the maximum; inactive = score below 0.9). Particulars: HepG2 Attagene CIS-factorial TA basal promoter reporter; actives raise or lower the signal. An outline of the steps:
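Background internal-marker endpoint from a 52-component HepG2 cis-reporter panel. Cells treated 24 h; reporter transcripts quantified via RT-PCR and CE fluorescence against DMSO baseline.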

The target of experiment [20] is human Peroxisome Proliferator-activated Receptor alpha (PPARa), PPARA (gene 5465) (UniProt Q07869). The experiment is described as follows: ATG_PPARa_TRANS: Attagene TRANS-FACTORIAL HepG2 Assay for human Peroxisome Proliferator-activated Receptor alpha (PPARa) (AID 2283001). In outline: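 Reporter transcripts from GAL4-UAS units in transfected HepG2 were quantified 24 h after dosing. Detection used reverse transcription, PCR, fluorescent primer extension and capillary electrophoresis, with DMSO as baseline.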
Chain of human Peroxisome Proliferator-activated Receptor alpha (PPARa), PPARA (gene 5465) (Q07869 whole entry, looked up, the tested form may be a part): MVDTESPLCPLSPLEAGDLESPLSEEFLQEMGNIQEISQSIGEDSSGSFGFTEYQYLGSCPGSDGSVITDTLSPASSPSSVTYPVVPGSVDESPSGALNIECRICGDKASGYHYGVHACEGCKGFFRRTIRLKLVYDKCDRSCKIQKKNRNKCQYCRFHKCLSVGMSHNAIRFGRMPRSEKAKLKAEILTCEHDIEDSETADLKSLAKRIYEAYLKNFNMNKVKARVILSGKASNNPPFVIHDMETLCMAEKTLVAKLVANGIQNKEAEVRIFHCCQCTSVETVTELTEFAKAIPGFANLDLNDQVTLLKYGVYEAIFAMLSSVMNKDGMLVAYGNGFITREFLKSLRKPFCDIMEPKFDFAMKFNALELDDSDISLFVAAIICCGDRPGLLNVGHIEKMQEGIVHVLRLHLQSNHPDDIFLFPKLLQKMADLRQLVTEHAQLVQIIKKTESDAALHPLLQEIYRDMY

Molecules are shown by their SMILES. Inconclusive results are not listed. Activity calls are given as the source filed them. The calls were made as follows, unless noted: active = hit-call score of the fitted dose curve at least 0.9, where 1 is the maximum; inconclusive = response in the unintended direction; inactive = score below 0.9.

Chain of Signal transducer and activator of transcription 3 (Homo sapiens) (P40763 whole entry, looked up): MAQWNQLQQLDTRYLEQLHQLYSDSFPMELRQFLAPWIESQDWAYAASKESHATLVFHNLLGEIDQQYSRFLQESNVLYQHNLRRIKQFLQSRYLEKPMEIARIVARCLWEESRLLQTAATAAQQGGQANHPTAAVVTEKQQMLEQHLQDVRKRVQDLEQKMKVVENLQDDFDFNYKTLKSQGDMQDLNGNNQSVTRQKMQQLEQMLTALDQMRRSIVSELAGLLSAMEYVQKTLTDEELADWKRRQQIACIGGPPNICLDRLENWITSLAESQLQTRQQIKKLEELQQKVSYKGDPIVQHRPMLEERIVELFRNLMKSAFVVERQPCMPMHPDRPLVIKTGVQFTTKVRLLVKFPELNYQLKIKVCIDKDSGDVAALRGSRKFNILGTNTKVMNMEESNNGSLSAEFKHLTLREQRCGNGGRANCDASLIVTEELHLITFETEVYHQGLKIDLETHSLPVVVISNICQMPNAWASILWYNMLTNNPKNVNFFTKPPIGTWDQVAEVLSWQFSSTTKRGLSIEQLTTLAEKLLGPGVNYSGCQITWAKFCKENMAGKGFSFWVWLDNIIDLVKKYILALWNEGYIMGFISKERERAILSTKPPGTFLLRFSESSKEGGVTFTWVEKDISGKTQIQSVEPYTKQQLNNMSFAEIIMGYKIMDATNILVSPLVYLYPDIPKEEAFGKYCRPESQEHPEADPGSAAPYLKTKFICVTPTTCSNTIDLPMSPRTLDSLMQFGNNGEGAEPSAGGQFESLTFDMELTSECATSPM
Chain of human Peroxisome Proliferator-activated Receptor delta (PPARd), PPARD (gene 5467) (Q03181 whole entry, looked up): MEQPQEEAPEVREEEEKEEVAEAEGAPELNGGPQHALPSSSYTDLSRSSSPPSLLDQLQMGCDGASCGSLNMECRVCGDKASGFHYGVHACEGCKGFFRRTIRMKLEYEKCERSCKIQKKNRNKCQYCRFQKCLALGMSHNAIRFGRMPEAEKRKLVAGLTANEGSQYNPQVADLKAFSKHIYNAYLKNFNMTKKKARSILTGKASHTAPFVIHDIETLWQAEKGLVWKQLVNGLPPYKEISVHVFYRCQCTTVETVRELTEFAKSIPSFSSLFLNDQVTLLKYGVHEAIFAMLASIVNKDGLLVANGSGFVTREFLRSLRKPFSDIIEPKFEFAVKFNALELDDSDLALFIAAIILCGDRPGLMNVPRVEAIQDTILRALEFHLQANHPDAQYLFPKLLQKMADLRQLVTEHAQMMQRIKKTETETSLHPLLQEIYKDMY
Chain of Hypoxia-inducible factor 1-alpha (Homo sapiens) (Q16665 whole entry, looked up, the tested form may be a part): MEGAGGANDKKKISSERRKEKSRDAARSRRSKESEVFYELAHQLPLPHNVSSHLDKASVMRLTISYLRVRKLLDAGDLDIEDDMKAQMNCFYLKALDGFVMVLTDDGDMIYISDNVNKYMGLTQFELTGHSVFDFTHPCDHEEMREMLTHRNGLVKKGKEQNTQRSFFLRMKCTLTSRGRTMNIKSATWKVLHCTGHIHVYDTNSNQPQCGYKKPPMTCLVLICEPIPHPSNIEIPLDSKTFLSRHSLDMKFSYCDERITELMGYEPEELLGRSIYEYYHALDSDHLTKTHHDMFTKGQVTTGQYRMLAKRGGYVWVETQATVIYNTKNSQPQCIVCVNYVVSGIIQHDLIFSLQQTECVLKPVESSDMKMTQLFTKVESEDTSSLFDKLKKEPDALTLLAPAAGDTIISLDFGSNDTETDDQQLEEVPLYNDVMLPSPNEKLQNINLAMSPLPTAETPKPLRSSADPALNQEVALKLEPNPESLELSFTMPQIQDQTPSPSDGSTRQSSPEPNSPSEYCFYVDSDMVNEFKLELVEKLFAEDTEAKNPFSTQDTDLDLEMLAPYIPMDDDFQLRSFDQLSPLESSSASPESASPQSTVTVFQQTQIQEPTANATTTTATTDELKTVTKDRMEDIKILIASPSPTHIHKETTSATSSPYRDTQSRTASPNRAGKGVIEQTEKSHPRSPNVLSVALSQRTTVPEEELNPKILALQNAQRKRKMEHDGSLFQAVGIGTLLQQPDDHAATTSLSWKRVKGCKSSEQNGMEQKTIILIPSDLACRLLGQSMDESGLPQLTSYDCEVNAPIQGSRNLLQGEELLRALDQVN
Chain of Retinoic acid receptor RXR-alpha (Homo sapiens) (P19793 whole entry, looked up, the tested form may be a part): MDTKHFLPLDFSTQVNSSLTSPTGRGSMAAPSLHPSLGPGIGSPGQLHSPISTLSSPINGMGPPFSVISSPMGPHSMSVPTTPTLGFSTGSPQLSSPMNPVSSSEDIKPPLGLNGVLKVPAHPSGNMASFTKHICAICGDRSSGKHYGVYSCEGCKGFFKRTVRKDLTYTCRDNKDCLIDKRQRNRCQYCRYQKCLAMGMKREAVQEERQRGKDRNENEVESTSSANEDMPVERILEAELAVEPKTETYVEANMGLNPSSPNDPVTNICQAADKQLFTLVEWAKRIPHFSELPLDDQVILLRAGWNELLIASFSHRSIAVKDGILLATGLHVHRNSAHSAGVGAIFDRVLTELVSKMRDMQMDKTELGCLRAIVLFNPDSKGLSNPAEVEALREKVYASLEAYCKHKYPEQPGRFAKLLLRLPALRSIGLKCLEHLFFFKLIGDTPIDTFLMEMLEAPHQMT
Chain of Cellular tumor antigen p53 (Homo sapiens) (P04637 whole entry, looked up): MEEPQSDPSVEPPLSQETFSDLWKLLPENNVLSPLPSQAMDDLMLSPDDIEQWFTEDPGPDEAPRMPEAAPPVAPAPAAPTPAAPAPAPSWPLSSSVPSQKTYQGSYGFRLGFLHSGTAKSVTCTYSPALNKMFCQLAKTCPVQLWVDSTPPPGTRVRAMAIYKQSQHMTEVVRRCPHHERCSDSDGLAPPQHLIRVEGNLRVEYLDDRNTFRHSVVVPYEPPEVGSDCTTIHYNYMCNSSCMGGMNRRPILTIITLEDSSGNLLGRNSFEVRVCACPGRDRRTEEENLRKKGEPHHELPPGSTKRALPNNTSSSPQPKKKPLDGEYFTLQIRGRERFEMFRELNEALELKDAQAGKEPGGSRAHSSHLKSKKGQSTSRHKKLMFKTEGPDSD
Chain of human Retinoid X Receptor beta (RXRb), RXRB (gene 6257) (P28702 whole entry, looked up): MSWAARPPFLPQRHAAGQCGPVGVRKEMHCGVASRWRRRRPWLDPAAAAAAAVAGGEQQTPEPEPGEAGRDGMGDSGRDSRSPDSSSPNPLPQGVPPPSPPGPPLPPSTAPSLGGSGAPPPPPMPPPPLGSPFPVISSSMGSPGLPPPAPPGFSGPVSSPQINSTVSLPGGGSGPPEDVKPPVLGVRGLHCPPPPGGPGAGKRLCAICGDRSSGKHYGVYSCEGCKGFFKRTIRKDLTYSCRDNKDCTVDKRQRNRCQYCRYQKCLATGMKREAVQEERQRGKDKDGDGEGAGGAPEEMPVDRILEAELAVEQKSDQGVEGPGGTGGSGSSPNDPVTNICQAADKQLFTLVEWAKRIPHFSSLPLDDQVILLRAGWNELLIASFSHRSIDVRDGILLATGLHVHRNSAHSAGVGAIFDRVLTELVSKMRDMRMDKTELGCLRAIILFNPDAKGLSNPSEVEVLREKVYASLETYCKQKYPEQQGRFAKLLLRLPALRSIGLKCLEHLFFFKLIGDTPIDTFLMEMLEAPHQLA
Chain of Oxysterols receptor LXR-beta (Homo sapiens) (P55055 whole entry, looked up, the tested form may be a part): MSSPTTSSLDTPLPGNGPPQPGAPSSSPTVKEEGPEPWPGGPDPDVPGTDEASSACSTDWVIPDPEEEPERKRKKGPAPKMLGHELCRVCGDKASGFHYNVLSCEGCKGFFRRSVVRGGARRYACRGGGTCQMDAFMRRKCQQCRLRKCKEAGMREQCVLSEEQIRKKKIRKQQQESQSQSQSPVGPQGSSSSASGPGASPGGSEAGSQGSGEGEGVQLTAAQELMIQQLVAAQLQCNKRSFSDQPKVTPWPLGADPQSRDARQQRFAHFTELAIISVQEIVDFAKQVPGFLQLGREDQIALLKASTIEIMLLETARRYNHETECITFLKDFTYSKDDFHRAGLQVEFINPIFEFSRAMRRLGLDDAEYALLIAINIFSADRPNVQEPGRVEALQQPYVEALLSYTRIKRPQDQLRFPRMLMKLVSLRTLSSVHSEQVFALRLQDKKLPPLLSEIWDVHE

By AC50 is commonly meant the concentration giving half of the maximal activity seen. Consider `CC(=O)c1cc2c(cc1C)C(C)(C)C(C)CC2(C)C` (configuration not stated), for which the concentration at half-maximal activity (AC50) in experiment [1] is 26.6 µM (active); in [4] it was 2.78 µM (active); in [10] it was 22.8 µM (active); in experiment [11], 5.85 µM (active). Moreover, the molecule was called inactive in experiment [2], in experiment [3], in [5], in [6], in experiment [7] and in [8]. Besides, the result in experiment [9], in [12], in experiment [13], in experiment [14] and in experiment [15] was inactive.
Turning to `O=C(O)c1cc[c]([Hg][Cl])cc1`, the molecule was called inactive in [1], in [16], in experiment [17], in [2], in [3] and in experiment [4]. Also, the result in experiment [5], in experiment [18], in experiment [6], in [7], in [8] and in experiment [10] was inactive. Moreover, the outcome in experiment [13], in experiment [14] and in experiment [15] was inactive. Moreover, the AC50 in experiment [9] was 49.3 µM (active); in experiment [11], 53.8 µM (active).
`N#CCCCCC#N`: the molecule was called inactive in experiment [1], in [16], in experiment [17], in [2], in experiment [4] and in [5]. Also, the molecule was called inactive in experiment [18], in experiment [19], in [6], in [7], in experiment [10] and in [12]. For the same molecule, the result in [13], in [14] and in experiment [15] was inactive.
With `Oc1ccc(C2(c3ccc(O)cc3)c3ccccc3-c3ccccc32)cc1`, the outcome in experiment [1], in experiment [16], in experiment [17], in [3], in experiment [18] and in experiment [7] was inactive. Also, the molecule was called inactive in [8], in [20], in experiment [10] and in [12]. Besides, the concentration at half-maximal activity (AC50) in [2] was 14.8 µM (active); in experiment [4], 11.1 µM (active); in experiment [19] it was 17.2 µM (active); in experiment [13], 0.906 µM (active); in [14], 76.6 µM (active); in experiment [15] it was 67.8 µM (active).
Consider `Cl/C=C\CCl`, for which the outcome in experiment [1], in [17], in [3], in [4], in experiment [5] and in experiment [18] was inactive. The call in experiment [19], in experiment [7], in experiment [8], in experiment [20], in experiment [9] and in experiment [11] was inactive.
With `O=[N+]([O-])c1ccc(Cl)cc1`, the outcome in experiment [17], in experiment [2], in experiment [3], in [19], in experiment [6] and in experiment [8] was inactive. Besides, the outcome in experiment [20], in experiment [10], in experiment [12], in experiment [14] and in experiment [15] was inactive.
Regarding `[N-]=[N+]=CC(=O)OC[C@H](N)C(=O)O`, the call in [1], in [16], in [2], in experiment [18], in experiment [19] and in experiment [6] was inactive. Also, the molecule was called inactive in [7], in [8], in [20], in experiment [9], in [12] and in experiment [13]. For the same molecule, the result in [14] and in experiment [15] was inactive.
As to `Nc1ccccc1`, the call in [1], in experiment [16], in [17], in experiment [3], in experiment [4] and in [6] was inactive. In addition, the call in experiment [7], in [20], in experiment [10], in experiment [13], in experiment [14] and in experiment [15] was inactive.
